In PubChem BioAssay (Tox21) one finds Potency data, which are given here for ten compounds.

Results filed as inconclusive are left out. A number with no mark means an inactive call. Calls of active or inactive are those of the source. Unless noted, calls come from the whole dose curve; as a rule, active = well fitted curve in the direction sought with a large enough effect in the repeat runs; inconclusive = weak or mixed curves; inactive = no such curve, though single readings can be large; an effect the other way counts as inactive or inconclusive.

Experiment [1] can be described thus: qHTS assay to identify small molecule agonists of the RXR signaling pathway - cell viability counter screen (AID 1159529). Note: nearly all actives have a fitted effect of over 50% in size. Note: potency is the fitted concentration of half-maximal effect. An outline of the steps:
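RXR-alpha-UAS-bla HEK 293T cells in medium with 2% charcoal-stripped FBS were pre-incubated 5 hr, then compound-treated 16 hr at 37 C. Viability was read by CellTiter-Glo luminescence in the same wells as the beta-lactamase assay, with tetraoctyl ammonium bromide as positive control.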
In general terms: Quantitative high-throughput screening tests each substance at several concentrations.

Experiment [2] in a line: qHTS assay to identify small molecule antagonists of the retinoid acid receptor (RAR) signaling pathway - cell viability counter screen (AID 1159551). Note: nearly all actives have a fitted effect of over 35% in size. A digest of the protocol: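 Measured by luminescent ATP detection, viability reflects C3RL4 cells treated 6 h at 37 C with test chemicals in the presence of 1 uM (final) retinol.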
The nature of experiment [3]: qHTS assay to identify small molecule antagonists of the retinoic acid receptor (RAR) signaling pathway (AID 1159552; note: nearly all actives have a fitted effect of over 50% in size). An outline of the steps: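 Retinol signaling pathway inhibitors screened in C3RL4 RARE-luciferase reporter cells seeded overnight at 37 C, then compounds added with 1 uM (final) retinol as pathway substrate. After 6 hr at 37 C, luciferase luminescence read after 30 min at room temperature.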

Experiment [4] can be described thus: qHTS assay to identify small molecule agonists of the retinoic acid receptor (RAR) signaling pathway (AID 1159553). An outline of the steps: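 6 hr compound exposure (DMSO vehicle) of overnight-plated C3RL4 RARE-luc cells at 37 C; luminescence quantified after 30 min RT with luciferase reagent.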
Experiment [5] can be described thus: qHTS assay to identify small molecule antagonists of the estrogen related receptor (ERR) signaling pathway from Tox21 library - cell viability counter screen (AID 1224834). Note: nearly all actives have a fitted effect of over 30% in size. Note: potency is the fitted concentration of half-maximal effect. A digest of the protocol: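 Seeded ERR cells were rested 6 h at 37 C/5% CO2 before compounds, positive and negative controls or DMSO were added. Incubation continued for 17.5 h, and viability was then quantified by CellTiter-Fluor fluorescence.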

Experiment [6] concerns the target Luciferin 4-monooxygenase (Photinus pyralis) (UniProt P08659). Nature of the experiment: qHTS assay to identify small molecule inhibitors of firefly luciferase (AID 1224835). Note: series mostly up to about 120 µM; nearly all actives have a fitted effect of over 25% in size. An outline of the steps: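 Biochemical qHTS: compounds run as interplate titrations against purified firefly enzyme, with D-luciferin and ATP each at its KM concentration. Light output recorded by CCD imaging.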

A short description of experiment [7]: qHTS assay to identify small molecule agonists of the constitutive androstane receptor (CAR) signaling pathway - cell viability counter screen (AID 1224836). Note: series mostly up to about 92 µM; nearly all actives have a fitted effect of over 45% in size. An outline of the steps: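 HepG2 cells stably carrying hCAR and a CYP2B6-2.2kb reporter; 15-concentration compounds plus PK11195 (final 0.75 uM), 23 hr at 37 C/5% CO2. Viability read by CellTiter-Fluor fluorescence.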

Experiment [8] in a line: qHTS assay to identify small molecule antagonists of the constitutive androstane receptor (CAR) signaling pathway - cell viability counter screen (AID 1224837). Note: series mostly up to about 92 µM; nearly all actives have a fitted effect of over 45% in size. A digest of the protocol:
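To flag cytotoxic false antagonists, HepG2 hCAR/CYP2B6-2.2kb cells were treated 23 hr with 15-concentration compound series and 50 nM CITCO at 37 C/5% CO2; CellTiter-Fluor fluorescence was the measured end point.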

Experiment [9] deals with Nuclear receptor subfamily 1 group I member 3 (Homo sapiens) (UniProt Q14994). The experiment is described as follows: qHTS assay to identify small molecule antagonists of the constitutive androstane receptor (CAR) signaling pathway (AID 1224838).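 Note: HepG2 cells stably expressing hCAR with CYP2B6 luciferase reporter stimulated by CITCO; nearly all actives have a fitted effect of over 40% in size.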 An outline of the steps: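 Human hepatoma HepG2 cells expressing hCAR and a CYP2B6 promoter (2.2 kb) luciferase construct; compound titration (15 points) with 50 nM CITCO final, 24 h at 37 C/5% CO2; luminescence via ONE-Glo after 30 min at room temperature.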
Nuclear receptor subfamily 1 group I member 3 (Homo sapiens), sequence (Q14994 whole entry, looked up): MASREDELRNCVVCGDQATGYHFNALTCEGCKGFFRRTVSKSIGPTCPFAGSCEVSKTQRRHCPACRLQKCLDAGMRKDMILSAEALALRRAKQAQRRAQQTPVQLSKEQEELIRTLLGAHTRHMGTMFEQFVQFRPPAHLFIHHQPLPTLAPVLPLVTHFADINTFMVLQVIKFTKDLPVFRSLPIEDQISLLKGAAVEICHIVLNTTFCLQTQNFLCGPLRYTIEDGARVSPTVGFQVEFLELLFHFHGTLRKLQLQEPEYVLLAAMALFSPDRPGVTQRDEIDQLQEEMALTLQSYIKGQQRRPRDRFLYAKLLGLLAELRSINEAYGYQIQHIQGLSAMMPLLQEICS

Experiment [10] can be described thus: qHTS assay to identify small molecule antagonists of the estrogen related receptor signaling pathway with the pleiotropic PPARgamma coactivator (PGC) from Tox21 10K library - cell viability counter screen (AID 1224840; active = well fitted cell-killing curve with a large enough effect in the repeat runs, not every such curve was filed as active; note: nearly all actives have a fitted effect of over 40% in size). A digest of the protocol: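 Seeded PGC/ERR cells (2,000/well, 6 h, 37 C/5% CO2) get compound by pin tool; 17.5 h incubation at 37 C; CellTiter-Fluor added, 30 min, fluorescence measured.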

In experiment [11] the target is Thyrotropin receptor (Homo sapiens) (UniProt P16473). Nature of the experiment: qHTS assay to identify small molecule agonists of the thyroid stimulating hormone receptor (TSHR) signaling pathway (AID 1224843; calls by dose curve; note: nearly all actives have a fitted effect of over 45% in size). An outline of the steps: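 Agonist-mode screen: TSHR HEK293 cells received test chemicals for half an hour at room temperature, then HTRF cAMP detection reagents for one hour prior to fluorescence measurement. Each chemical ran as a 15-concentration series, triplicated.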
Thyrotropin receptor (Homo sapiens), sequence (P16473 whole entry, looked up): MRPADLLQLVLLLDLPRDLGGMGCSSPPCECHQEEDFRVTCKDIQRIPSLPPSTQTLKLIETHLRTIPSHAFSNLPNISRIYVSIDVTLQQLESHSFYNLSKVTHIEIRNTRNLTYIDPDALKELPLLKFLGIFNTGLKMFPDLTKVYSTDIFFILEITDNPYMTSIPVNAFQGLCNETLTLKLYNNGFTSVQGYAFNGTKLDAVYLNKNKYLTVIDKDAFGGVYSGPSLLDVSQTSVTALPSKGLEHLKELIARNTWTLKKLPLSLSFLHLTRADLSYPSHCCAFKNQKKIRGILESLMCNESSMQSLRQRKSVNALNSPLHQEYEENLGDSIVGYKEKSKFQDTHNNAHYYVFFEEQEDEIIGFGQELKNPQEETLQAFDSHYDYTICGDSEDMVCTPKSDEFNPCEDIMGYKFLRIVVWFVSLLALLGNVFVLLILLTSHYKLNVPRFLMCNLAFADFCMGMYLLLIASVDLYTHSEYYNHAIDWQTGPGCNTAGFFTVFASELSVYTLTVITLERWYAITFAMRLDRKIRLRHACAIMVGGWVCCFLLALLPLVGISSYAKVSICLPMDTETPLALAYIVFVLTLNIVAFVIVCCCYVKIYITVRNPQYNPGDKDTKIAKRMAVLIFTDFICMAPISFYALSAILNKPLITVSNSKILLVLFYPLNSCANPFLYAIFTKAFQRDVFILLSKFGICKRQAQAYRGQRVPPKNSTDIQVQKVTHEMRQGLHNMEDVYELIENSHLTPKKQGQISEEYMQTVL

Experiment [12] is described as follows: qHTS assay to identify small molecule agonists of the estrogen related receptor signaling pathway with the pleiotropic PPARgamma coactivator (PGC) from Tox21 10K library (AID 1224842). Note: nearly all actives have a fitted effect of over 15% in size. An outline of the steps: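 PGC/ERR reporter cell line, 2,000 cells per well, incubated 6 h at 37 C before 23 nL compound in DMSO was added. After 18 h at 37 C, One-Glo luminescence read following 30 min at room temperature.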

In experiment [13] the target is Nuclear receptor subfamily 1 group I member 3 (Homo sapiens) (UniProt Q14994). Nature of the experiment: qHTS assay to identify small molecule agonists of the constitutive androstane receptor (CAR) signaling pathway (AID 1224839). Note: series mostly up to about 92 µM; nearly all actives have a fitted effect of over 15% in size. An outline of the steps:
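HepG2 cells stably co-transfected with hCAR and a CYP2B6-2.2kb luciferase reporter; compounds at 15 concentrations with 0.75 uM PK11195 present. After 24 hr at 37 C, luciferase read by ONE-Glo luminescence.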

Experiment [14] is described as follows: qHTS assay to identify small molecule antagonists of the estrogen related receptor signaling pathway with the pleiotropic PPARgamma coactivator (PGC) from Tox21 10K library (AID 1224841; call rule not given here; note: series mostly up to about 92 µM; actives are mostly falling curves and most rising ones were filed inactive; nearly all actives have a fitted effect of over 50% in size). An outline of the steps: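 Test chemicals dissolved in DMSO were applied to pre-incubated (6 h) PGC/ERR cells at 2,000 cells/well for an 18 h, 37 C treatment; reporter luminescence was then read using One-Glo.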

Luciferin 4-monooxygenase (Photinus pyralis), sequence (P08659 whole entry, looked up): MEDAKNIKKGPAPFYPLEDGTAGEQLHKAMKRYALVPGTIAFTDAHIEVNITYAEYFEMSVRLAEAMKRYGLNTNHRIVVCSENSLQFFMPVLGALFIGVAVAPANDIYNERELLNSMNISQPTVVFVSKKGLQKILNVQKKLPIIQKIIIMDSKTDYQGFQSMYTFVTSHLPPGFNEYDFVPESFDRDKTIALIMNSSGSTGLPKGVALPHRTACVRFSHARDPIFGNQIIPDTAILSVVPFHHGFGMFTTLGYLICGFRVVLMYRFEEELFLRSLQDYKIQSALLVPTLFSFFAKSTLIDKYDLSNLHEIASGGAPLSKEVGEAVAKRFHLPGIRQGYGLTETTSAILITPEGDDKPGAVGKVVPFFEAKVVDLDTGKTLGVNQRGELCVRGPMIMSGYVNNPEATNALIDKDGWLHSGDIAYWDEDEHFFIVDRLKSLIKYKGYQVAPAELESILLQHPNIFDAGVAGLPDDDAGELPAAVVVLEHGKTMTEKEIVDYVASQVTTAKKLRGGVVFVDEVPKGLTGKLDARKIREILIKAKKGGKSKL

Take `O=C1c2ccccc2S(=O)(=O)N1CCCCN1CCN(c2ncccn2)CC1`: the Potency result in experiment [1], in experiment [2], in experiment [3], in experiment [4], in experiment [5] and in experiment [6] was “inactive” in each case. Also, the Potency result in experiment [7], in experiment [8], in [9], in [10] and in experiment [11] was “inactive” each time.
For `CCCCCCCCCCCCCCCCCCOS(=O)(=O)O`, the Potency in [1] was 43.6 µM (active). In addition, the Potency result in [2], in [3], in experiment [4], in experiment [6], in experiment [7] and in [8] was “inactive” in each case. In experiment [12], the Potency result was “inactive”.
On to `O=C(O)c1ccccc1Cl`, for which the Potency entry in experiment [1], in experiment [2], in experiment [3], in experiment [4], in experiment [5] and in experiment [6] was “inactive” each time. The Potency result in experiment [7], in [8] and in [10] was “inactive” throughout.
As for `O=P(O)(OCc1ccccc1)OCc1ccccc1`, the Potency entry in experiment [1], in experiment [2], in [3], in experiment [4], in experiment [5] and in experiment [6] was “inactive” each time. The Potency result in [7], in [8], in experiment [10] and in [11] was “inactive” each time.
As to `O=C(c1ccc(F)cc1)C1CCN(CCn2c(=S)[nH]c3ccccc3c2=O)CC1`, the Potency entry in experiment [1], in experiment [2], in [3], in experiment [6], in experiment [7] and in experiment [8] was “inactive” each time. The Potency result in experiment [9], in experiment [13], in experiment [12] and in experiment [11] was “inactive” in each case. Moreover, in experiment [5], the Potency is 29.8 µM (active).
As for `CCOCC(O)COc1ccc(NC(=O)CC[S+](C)C)cc1` (configuration not stated), the Potency entry in [1], in experiment [2], in experiment [3], in experiment [4], in experiment [5] and in experiment [6] was “inactive” in each case. Besides, the Potency entry in experiment [7], in [8], in experiment [9], in experiment [10] and in experiment [11] was “inactive” in each case.
With `Cc1cc(N)c2cc(NC(=O)Nc3ccc4nc(C)cc(N)c4c3)ccc2n1`, the Potency entry in experiment [1], in experiment [2], in experiment [3], in experiment [4], in [5] and in [7] was “inactive” throughout. Further, the Potency entry in [8], in experiment [9], in experiment [13] and in experiment [10] was “inactive” each time.
Consider `CCC(C)(C)CC`, for which the Potency result in [1], in [2], in experiment [3], in experiment [5], in experiment [6] and in experiment [7] was “inactive” in each case. Besides, the Potency result in experiment [8], in experiment [9], in experiment [10] and in experiment [12] was “inactive” each time.
With `O=C(O)CC(=O)C(=O)O`, the Potency entry in experiment [1], in experiment [2], in experiment [3], in experiment [4], in experiment [5] and in [6] was “inactive” throughout. Further, the Potency entry in experiment [7], in [8], in experiment [10] and in experiment [11] was “inactive” in each case.
Regarding `CCOc1ccc(N)c([N+](=O)[O-])c1`, the Potency result in [1], in experiment [2], in experiment [3], in experiment [4], in experiment [6] and in experiment [7] was “inactive” throughout. For the same compound, the Potency entry in experiment [8], in experiment [9], in [13], in experiment [10], in experiment [14] and in experiment [12] was “inactive” each time.
